This is an account of results in the antibiotic and cytotoxicity screens of Wong et al. (2023).

Out of some 39,000 compounds screened, about 3,300 (8.5%) were called active. For the sample, actives were picked, then their nearest neighbours and some compounds at random.

The test deals with HepG2. The test can be described thus: cytotoxicity call (relative viability < 0.9). The conditions noted are these: 10 µM.
With `COc1nn(C)cc1C(=O)Nc1ccon1`, the cytotoxicity call is “inactive”.

For the molecule `C[C@H](CO)N1C[C@H](C)[C@@H](CN(C)Cc2ccc(Cl)c(Cl)c2)Oc2c(NS(=O)(=O)c3ccccc3)cccc2C1=O`, the cytotoxicity call is “active”. For `CCC1OC(=O)C(C)C(OC2CC(C)(OC)C(O)C(C)O2)C(C)C(OC2OC(C)CC(N(C)C)C2O)C(C)(O)CC(C)C(=O)C(C)C(O)C1(C)O` (stereo not drawn), the cytotoxicity call was “inactive”. `COc1ccc(S(=O)(=O)Nc2ccc3c(c2)CC(=O)N([C@H](C)CO)C[C@H](C)[C@H](CN(C)Cc2ccc(-c4ccccc4)cc2)O3)cc1`: the cytotoxicity call is “active”.

For `CN(c1ncccc1CNc1nc(Nc2ccc3c(c2)CC(=O)N3)ncc1C(F)(F)F)S(C)(=O)=O`, the cytotoxicity call was “active”. Regarding `CCOc1cc(OCC)cc(C(=O)N[C@@H](Cc2ccc(-n3cc(CCC(=O)NO)nn3)cc2)C(=O)OC)c1`, the cytotoxicity call is “inactive”. `COc1ccc([Si](C)(C)[C@H]2[C@H](CCO)O[C@@]3(C(=O)N(Cc4cccc(N5C(=O)c6cccc7cccc5c67)c4)c4ccccc43)[C@@H]2C)cc1`: the cytotoxicity call was “active”. As for `CC1(C)SC2C(NC(=O)C(N)c3ccccc3)C(=O)N2C1C(=O)[O-].[Na+]` (stereo not drawn), the cytotoxicity call was “inactive”.

`O=C(C[C@H]1C[C@@H]2c3cc(NC(=O)c4ccc5c(c4)OCO5)ccc3O[C@@H]2[C@H](CO)O1)NCc1ccc(Oc2ccccc2)cc1`: the cytotoxicity call was “inactive”. With `COc1ccc2c(c1)OCc1c-2oc2cc(OC)ccc12`, the cytotoxicity call is “inactive”. On to `C[C@@H]1CN([C@@H](C)CO)C(=O)Cc2cc(NS(=O)(=O)c3cn(C)cn3)ccc2O[C@@H]1CN(C)Cc1ccc(C(=O)Nc2ccccc2N)cc1`, for which the cytotoxicity call is “inactive”.

Consider `Cc1noc(C)c1NC(=O)Nc1ccc2c(c1)CC(=O)N([C@H](C)CO)C[C@@H](C)[C@H](CN(C)Cc1ccc(-c3ccccc3)cc1)O2`, for which the cytotoxicity call is “inactive”. Regarding `c1ccc(NC2CCCCC2)nc1`, the cytotoxicity call was “inactive”. In the case of `CCCNC(=O)C[C@@H]1CC[C@@H]2[C@@H](COc3ccc(NC(=O)c4ccc5c(c4)OCO5)cc3C(=O)N2C)O1`, the cytotoxicity call is “inactive”. As for `COCC(=O)N1C[C@H](C)[C@H](OC)CN(C)C(=O)c2ccc(NC(=O)Nc3ccccc3)cc2OC[C@@H]1C`, the cytotoxicity call is “inactive”. As to `C[C@H](CO)N1C[C@H](C)[C@H](CN(C)Cc2ccc(C(F)(F)F)cc2)Oc2c(NC(=O)CCCCCC(=O)Nc3ccccc3N)cccc2C1=O`, the cytotoxicity call is “inactive”. Turning to `COCC(=O)NCc1n[nH]c(=O)c2ccccc12`, the cytotoxicity call was “inactive”. The value for `CC(C)NC(=O)Nc1ccc2c(c1)C(=O)N([C@H](C)CO)C[C@@H](C)[C@H](CN(C)Cc1ccc(C(F)(F)F)cc1)OCCCC[C@H](C)O2` was “active”. Regarding `C[C@H]1CCCCO[C@H](CN(C)C(=O)Nc2ccc(C(F)(F)F)cc2)[C@@H](C)CN([C@@H](C)CO)C(=O)c2cc(NS(=O)(=O)c3cccs3)ccc2O1`, the cytotoxicity call is “inactive”.

For `C[C@@H]1CCCCO[C@@H](CN(C)C)[C@@H](C)CN([C@H](C)CO)C(=O)c2cc(NC(=O)Nc3ccc(C(F)(F)F)cc3)ccc2O1`, the cytotoxicity call was “active”. For `O=c1[nH]c(=O)c2ccccc2o1`, the cytotoxicity call is “inactive”. The value for `CO[C@H](CN(C)C(=O)Nc1ccc(C(F)(F)F)cc1)[C@H](C)CN(Cc1ccccc1Cl)[C@@H](C)CO` was “inactive”; that for `C[C@@H]1CN([C@H](C)CO)C(=O)c2cccc(NC(=O)Nc3ccc(C(F)(F)F)cc3)c2O[C@H]1CN(C)Cc1ccc(C(F)(F)F)cc1` was “active”. The value for `C[C@@H]1CCCCO[C@@H](CN(C)C(=O)Nc2ccc3c(c2)OCO3)[C@@H](C)CN([C@@H](C)CO)C(=O)c2cc(NC(=O)NC3CCCCC3)ccc2O1` was “inactive”. With `C[C@@H]1CN([C@H](C)CO)C(=O)CCCn2nncc2CO[C@H]1CN(C)C(=O)Nc1ccc(C(C)(C)C)cc1`, the cytotoxicity call is “inactive”. Turning to `COC(=O)CSc1cc(C)nc(N)n1`, the cytotoxicity call is “inactive”.

Consider `C[C@H](CO)N1C[C@H](C)[C@H](CN(C)S(=O)(=O)c2cn(C)cn2)Oc2cc(C#Cc3ccccc3)ccc2S1(=O)=O`, for which the cytotoxicity call was “inactive”. As to `O=C(Nc1ccc2c(c1)[C@@H]1C[C@H](CC(=O)N3CCc4ccccc4C3)O[C@H](CO)[C@@H]1O2)C1CCOCC1`, the cytotoxicity call is “inactive”.

In the case of `CS(=O)(=O)N1CC[C@@H]2OCCN(C(=O)c3cccnc3)[C@@H]2C1`, the cytotoxicity call was “inactive”. For `C[C@@H]1CN([C@H](C)CO)C(=O)c2cc(NC(=O)CCCN(C)C)ccc2O[C@@H](C)CCCCO[C@H]1CN(C)S(=O)(=O)c1cn(C)cn1`, the cytotoxicity call is “inactive”. `COc1ccc(OCc2c(-c3ccccc3)nnn2CC(=O)NS(=O)(=O)c2cccc(C#N)c2)cc1`: the cytotoxicity call is “inactive”. For `COc1ccc(S(=O)(=O)Nc2ccc3c(c2)C(=O)N([C@@H](C)CO)C[C@H](C)[C@@H](CN(C)Cc2ccc4c(c2)OCO4)OCCCC[C@H](C)O3)cc1`, the cytotoxicity call was “inactive”.

With `NC1CCN(C(=O)NC2CCCCC2)CC1`, the cytotoxicity call was “inactive”. Under `C[C@H]1CN([C@@H](C)CO)C(=O)c2cc(C#Cc3ccccc3)cnc2O[C@@H]1CN(C)C(=O)CCN1CCCCC1` stands “active”; under `COc1ccc(NC(=O)Nc2ccc3c(c2)C(=O)N([C@H](C)CO)C[C@@H](C)[C@H](CN(C)Cc2ccc(-c4ccccc4)cc2)O3)cc1`, “active”. Take `CC(C)CC#Cc1ccc2c(c1)O[C@@H](CN(C)C(=O)C1CCOCC1)[C@@H](C)CN([C@@H](C)CO)S2(=O)=O`: the cytotoxicity call was “inactive”. The value for `COc1cccc(NC(=O)N(C)C[C@@H]2OCc3ccccc3-c3c(n(C)c4ccccc34)C(=O)N([C@@H](C)CO)C[C@@H]2C)c1` was “inactive”; that for `CC(=O)Nc1c(C)[nH]c2ncnn2c1=O` was “active”. On to `C[C@@H]1CN([C@H](C)CO)C(=O)c2cc(NC(=O)CCCCCC(=O)Nc3ccccc3N)ccc2O[C@H]1CN(C)Cc1ccc(-c2ccccc2)cc1`, for which the cytotoxicity call was “active”. With `C[C@@H]1CN([C@H](C)CO)C(=O)c2cc(NC(=O)C3CCCCC3)ccc2O[C@@H](C)CCCCO[C@H]1CN(C)C(=O)c1ccccc1`, the cytotoxicity call is “inactive”. In the case of `O=C(C[C@H]1C[C@H]2c3cc(NC(=O)NC4CCCC4)ccc3O[C@H]2[C@H](CO)O1)NCc1ccc(Oc2ccccc2)cc1`, the cytotoxicity call was “active”. For the molecule `COc1ccc(S(=O)(=O)N(C)C[C@@H]2Oc3c(NC(=O)c4cc(C)nn4C)cccc3C(=O)N([C@H](C)CO)C[C@H]2C)cc1`, the cytotoxicity call is “inactive”.

As for `C[C@H]1CN([C@@H](C)CO)C(=O)c2cc(NC(=O)CCC(F)(F)F)ccc2O[C@@H]1CN(C)Cc1ccc(C(=O)Nc2ccccc2N)cc1`, the cytotoxicity call is “inactive”. `C[C@H](CO)N1C[C@H](C)[C@H](CN(C)C(=O)Nc2ccc3c(c2)OCO3)Oc2ccc(NC(=O)c3ccncc3)cc2CC1=O`: the cytotoxicity call is “inactive”.

As to `C[C@H](CO)N1C[C@H](C)[C@H](CN(C)C(=O)Nc2ccc(C(F)(F)F)cc2)Oc2c(NC(=O)c3ccc(-c4nccs4)cc3)cccc2C1=O`, the cytotoxicity call is “inactive”. Take `C[C@@H]1CN([C@@H](C)CO)C(=O)c2cc(NS(=O)(=O)c3cn(C)cn3)ccc2O[C@@H](C)CCCCO[C@@H]1CN(C)C(=O)CCCN(C)C`: the cytotoxicity call is “inactive”. As for `Cc1ccc(S(=O)(=O)Nc2cccc3c2O[C@H](CN(C)S(C)(=O)=O)[C@@H](C)CN([C@H](C)CO)C3=O)cc1`, the cytotoxicity call is “inactive”. As to `C[C@H](CO)N1C[C@H](C)[C@H](CN(C)CC2CC2)Oc2cc(C#Cc3ccccc3F)ccc2S1(=O)=O`, the cytotoxicity call is “active”. Under `NNC(=O)CCCCCC(=O)NO` stands “inactive”; under `Cl.N=C(N)n1cccn1`, “inactive”; under `COc1cccc(NC(=O)N[C@H]2CC[C@@H](CC(=O)N3CCOCC3)O[C@@H]2CO)c1`, “inactive”. As for `Cc1cc(C(=O)Nc2ccc3c(c2)C(=O)N(C)[C@@H]2CC[C@@H](CC(=O)NCC(F)(F)F)O[C@H]2CO3)no1`, the cytotoxicity call was “inactive”. On to `O=C(O[C@@H]1O[C@H]2COC(=O)c3cc(O)c(O)c(O)c3-c3c(cc(O)c(O)c3O)C(=O)O[C@@H]([C@H]1O)[C@@H]2O)c1cc(O)c(O)c(O)c1`, for which the cytotoxicity call was “inactive”. In the case of `C[C@H]1CN([C@@H](C)CO)C(=O)c2cccc(NC(=O)Nc3ccc(C(F)(F)F)cc3)c2O[C@@H]1CN(C)Cc1ccc(C(=O)Nc2ccccc2N)cc1`, the cytotoxicity call is “inactive”.

Regarding `COc1ccccc1CNC(=O)C[C@@H]1C[C@H]2c3cc(NC(=O)Nc4ccc(C(F)(F)F)cc4)ccc3O[C@H]2[C@@H](CO)O1`, the cytotoxicity call was “active”.

Turning to `COc1ccc2c3c([nH]c2c1)[C@H](CO)N(C[C@]13CN(C1)S(=O)(=O)c1ccccc1)C(=O)c1cnccn1`, the cytotoxicity call is “inactive”. As to `COc1ccc(S(=O)(=O)N(C)C[C@@H]2OCCCC[C@H](C)Oc3ccc(NC(=O)Nc4ccc(C(F)(F)F)cc4)cc3C(=O)N([C@H](C)CO)C[C@H]2C)cc1`, the cytotoxicity call was “inactive”. For the molecule `O=C(C[C@@H]1C[C@@H]2c3cc(NC(=O)C4CCOCC4)ccc3O[C@@H]2[C@H](CO)O1)NCc1cc(F)ccc1F`, the cytotoxicity call is “inactive”. For the molecule `CC(C)NC(=O)N(C)C[C@H]1Oc2ccc(NS(=O)(=O)c3ccccc3)cc2C(=O)N([C@@H](C)CO)C[C@H]1C`, the cytotoxicity call is “inactive”. For the molecule `C[C@@H]1CN([C@H](C)CO)C(=O)Cc2cc(NC(=O)Nc3ccc(F)cc3)ccc2O[C@H]1CN(C)Cc1ccc(Oc2ccccc2)cc1`, the cytotoxicity call is “active”. Under `C[C@@H]1CCCCO[C@@H](CN(C)Cc2ccccc2)[C@@H](C)CN([C@H](C)CO)C(=O)c2cc(NC(=O)Nc3ccc(F)cc3)ccc2O1` stands “inactive”; under `C[C@H]1CN([C@@H](C)CO)C(=O)c2cc(C#CC3(O)CCCC3)cnc2O[C@@H]1CN(C)S(=O)(=O)c1ccccc1`, “inactive”.

As for `COc1ccc(NC(=O)Nc2ccc3c(c2)C(=O)N([C@@H](C)CO)C[C@@H](C)[C@H](CN(C)C(=O)Nc2ccccc2)OCCCC[C@@H](C)O3)cc1`, the cytotoxicity call was “inactive”. For the molecule `C[C@@H]1CN([C@H](C)CO)C(=O)CCCn2nncc2CO[C@@H]1CN(C)C(=O)Nc1ccnc(N2CCOCC2)c1`, the cytotoxicity call is “inactive”. Under `Cc1noc(C)c1NC(=O)N[C@H]1C=C[C@H](CC(=O)N2CCN(C)CC2)O[C@H]1CO` stands “inactive”. On to `C[C@@H]1CN([C@H](C)CO)C(=O)c2cc(NC(=O)CCCN(C)C)ccc2O[C@H]1CN(C)S(=O)(=O)c1ccc(Cl)cc1`, for which the cytotoxicity call was “inactive”. Under `CCOC(=O)CSc1nnc2c3sc4nc(N5CCOCC5)c5c(c4c3ncn12)CC(C)(C)OC5` stands “active”. On to `CC(=O)N[C@H]1[C@H](O[C@@H]2[C@@H](O)[C@H](C)O[C@@H](Oc3ccc4c(=O)c(-c5ccc(O)cc5)coc4c3)[C@@H]2O)O[C@H](CO)[C@@H](O[C@@H]2O[C@@H](C)[C@H](O)[C@@H](O)[C@H]2O)[C@@H]1O`, for which the cytotoxicity call is “inactive”.

For `Cn1ccc(C(=O)N2CC[C@@H]3OCCN(S(C)(=O)=O)[C@@H]3C2)n1`, the cytotoxicity call was “inactive”. `C[C@@H]1CCCCO[C@@H](CN(C)Cc2ccc(C(F)(F)F)cc2)[C@@H](C)CN([C@H](C)CO)C(=O)c2cc(NC(=O)Nc3ccc(F)cc3)ccc2O1`: the cytotoxicity call is “inactive”. For the molecule `COc1ccc(NC(=O)N(C)C[C@@H]2OCCCC[C@@H](C)Oc3ccc(NC(=O)NC4CCCCC4)cc3C(=O)N([C@@H](C)CO)C[C@@H]2C)cc1`, the cytotoxicity call was “inactive”.

Regarding `Cc1noc(C)c1NC(=O)N(C)C[C@H]1OCCCC[C@@H](C)Oc2ccc(NC(=O)NC3CCCCC3)cc2C(=O)N([C@H](C)CO)C[C@@H]1C`, the cytotoxicity call is “active”.

Turning to `C[C@H]1CN([C@@H](C)CO)C(=O)Cc2cc(NC(=O)Nc3ccc(C(F)(F)F)cc3)ccc2O[C@H]1CN(C)C(=O)Nc1ccc(F)cc1`, the cytotoxicity call was “active”.
